# From PubChem BioAssay AID376 (PDSP, 2006)
# About 250 (12%) of roughly 2,000 compounds were called active. Many of the other results were omitted from the sample, so actives are more common in it than they were. A number with no mark means an inactive call. Rule as the data show it: active = hERG blockade below about -20% or above about 20%; inactive = in between.
# Molecular target: Voltage-gated inwardly rectifying potassium channel KCNH2 (Homo sapiens) (UniProt Q12809)
# Assay: KCNH2 potassium channel function modulators, cell-based (AID 376);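 also: 0% = buffer alone and 100% = reference blocker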
# Settings: hERG-expressing cells, channel activity single-concentration screen; concentration not given here
# Chain of Voltage-gated inwardly rectifying potassium channel KCNH2 (Homo sapiens) (Q12809 whole entry, looked up): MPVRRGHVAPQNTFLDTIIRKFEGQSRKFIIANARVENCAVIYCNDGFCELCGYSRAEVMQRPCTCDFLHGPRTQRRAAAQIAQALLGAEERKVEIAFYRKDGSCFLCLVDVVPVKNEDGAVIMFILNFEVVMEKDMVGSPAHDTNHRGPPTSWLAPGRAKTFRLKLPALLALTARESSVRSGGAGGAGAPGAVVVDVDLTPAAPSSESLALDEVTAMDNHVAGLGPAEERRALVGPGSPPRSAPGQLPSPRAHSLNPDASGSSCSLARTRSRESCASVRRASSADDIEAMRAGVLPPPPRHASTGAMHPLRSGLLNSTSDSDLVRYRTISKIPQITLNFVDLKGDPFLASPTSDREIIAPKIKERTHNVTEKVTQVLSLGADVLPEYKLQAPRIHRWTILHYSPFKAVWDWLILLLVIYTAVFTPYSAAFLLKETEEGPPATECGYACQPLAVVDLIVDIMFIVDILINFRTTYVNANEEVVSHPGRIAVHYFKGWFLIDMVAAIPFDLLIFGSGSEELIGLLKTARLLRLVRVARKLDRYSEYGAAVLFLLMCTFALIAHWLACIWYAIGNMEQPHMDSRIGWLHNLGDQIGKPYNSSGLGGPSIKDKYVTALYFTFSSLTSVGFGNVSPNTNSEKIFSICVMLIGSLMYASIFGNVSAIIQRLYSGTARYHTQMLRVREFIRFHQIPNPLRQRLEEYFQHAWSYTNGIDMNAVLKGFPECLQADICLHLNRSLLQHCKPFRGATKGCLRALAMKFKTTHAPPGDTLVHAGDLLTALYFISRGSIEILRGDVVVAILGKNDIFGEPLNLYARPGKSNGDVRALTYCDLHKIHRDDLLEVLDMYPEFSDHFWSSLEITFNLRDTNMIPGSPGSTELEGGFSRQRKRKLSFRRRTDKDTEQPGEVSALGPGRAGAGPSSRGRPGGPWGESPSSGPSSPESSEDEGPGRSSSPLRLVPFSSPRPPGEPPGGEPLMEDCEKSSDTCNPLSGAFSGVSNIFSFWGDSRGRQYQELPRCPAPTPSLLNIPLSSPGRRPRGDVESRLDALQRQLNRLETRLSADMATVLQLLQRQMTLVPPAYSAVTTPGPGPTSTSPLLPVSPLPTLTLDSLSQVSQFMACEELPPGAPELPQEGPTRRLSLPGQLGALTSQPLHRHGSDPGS
row,SMILES,hERG blockade
1,c1ccc(COC2NCCN2Cc2ccccc2)cc1 (stereo not given),7.69%
2,Nc1ncnc2c1ncn2C1OC(CO)C(O)C1N (stereo not given),13.4%
3,Cc1cc(C)nc(NC(=O)COc2ccc(Cl)cc2)c1,16.6%
4,O=[N+]([O-])c1ccc2c(c1)Cc1cc(N=Cc3ccc4c(c3)OCO4)ccc1-2,-2.54%
5,O=C1CNCCCN2CCN(CCCNCC(=O)Nc3ccc(cc3)S(=O)(=O)c3ccc(cc3)NC(=O)CNCCCN3CCN(CCCNCC(=O)Nc4ccc(cc4)S(=O)(=O)c4ccc(cc4)N1)CC3)CC2,5.8%
6,CC1(CCOCc2ccccc2)NC(=O)NC1=O (stereo not given),-3.15%
7,CCCC(c1cc(C(C)(C)C)c(O)cc1C)c1cc(C(C)(C)C)c(O)cc1C,4.17%
8,Cc1cccc(Cl)c1NCC(O)CN1CCN(C)CC1 (stereo not given),-2.1%
9,CCN(Cc1cc(Cl)cc(C)c1O)Cc1c(O)ccc2ccccc12,13%
10,c1ccc(-c2cc(-c3cc(-c4ccccn4)[nH]n3)n[nH]2)nc1,6.68%
11,Cc1nc([N+](=O)[O-])cn1-c1nc2ccccn2c1[N+](=O)[O-],-4.23%
12,Oc1ccc(Cl)cc1C=Nc1cnc2ccccc2c1,9.11%
13,N=C1C(O)C2(I)c3ccccc3N3C(=N)C(O)C4c5ccccc5N1C4C32 (stereo not given),35.8% (active)
14,c1cncc(CNc2ncn[nH]2)c1,-6.56%
15,c1ccc2nc(CCC3CCCCN3)ccc2c1 (stereo not given),-2.95%
16,Nc1nc(N)c(N=Nc2ccc(C(=O)O)c(O)c2)c(N)n1,12.4%
17,Cc1nc2ccccc2nc1-c1ccc(N=[N+]([O-])c2ccc(-c3nc4ccccc4nc3C)cc2)cc1,1.15%
18,O=C1C=C(N2CCN(c3ccccn3)CC2)C(=O)c2c(O)ccc(O)c21,23.2% (active)
19,NC(N)=NC(N)=Nc1c(F)c(F)c(F)c(F)c1F,-23.3% (active)
20,C[N+](C)(N)Cc1nc(-c2ccc(Cl)cc2)no1,1.91%
21,CC1=NN(c2ccccc2)C(=O)C1N=Nc1ccc(S(N)(=O)=O)cc1 (stereo not given),14.6%
22,OC(c1cc(C(F)(F)F)nc2c(Cl)cc(Cl)cc12)C1CCCCN1 (stereo not given),28.7% (active)
23,CN(C)Cc1nsc(N(C)C)n1,2.33%
24,NC1(C(=O)O)CCCC1C(=O)O (stereo not given),-13.4%
25,Cc1ccc(S(=O)(=O)Nc2cc(=O)[nH]c3c2CCC3)cc1,15.4%
26,CN(CCO)Cc1ncccc1O,-0.376%
27,Cc1cccc2cc3ccc4ccccc4c3cc12,11.1%

row,SMILES,hERG blockade
1,Cn1c(=O)c2c(nc(Cc3ccccc3)n2CC(=O)O)n(C)c1=O,11.6%
2,O=C(O)c1cccc(S(=O)(=O)NCCO)c1,-15.6%
3,O=C(O)CC(Cc1ccccc1Cl)C(=O)O (stereo not given),9.3%
4,COc1cc(C)cc2c(-c3c(O)cc(O)c4c3CC(C)NC4C)cc(-c3cc(-c4c(O)cc(O)c5c4CC(C)NC5C)c4cc(C)cc(OC)c4c3O)c(O)c12 (stereo not given),22.2% (active)
5,CC(C)C(C(=O)O)N1C(=O)c2ccccc2C1=O (stereo not given),5.91%
6,CC(C)C12CCC3(CCC4C(C)(C(=O)O)CCCC4(C)C3C1)C(CN)C2 (stereo not given),-4.91%
7,Oc1c(Cl)cc(CN(Cc2cc(Cl)c(O)c(Cl)c2)C2CCCCC2)cc1Cl,1.49%
8,CC1(C)N=C(N)N=C(N)N1c1cccc(OCc2cccc([N+](=O)[O-])c2)c1,-1.1%
9,N=C(N)SCCON1C(=O)c2ccccc2C1=O,-2.21%
10,Cc1cc(Cl)ccc1OCC(=O)Oc1c(Cl)c(Cl)c(Cl)c(Cl)c1Cl,-9.38%
11,CN(C)CCCc1c2ccccc2nc2ccc(Cl)cc12,35.2% (active)
12,CCOc1ccccc1C=C(C#N)C(N)=O,-12.6%
13,O=C(O)CCc1nc2ccccc2[nH]1,-3.47%
14,CC1CCC2(C(=O)O)CCC3(C)C(=CCC4C5(C)CC(O)C(O)C(C)(CO)C5C(O)CC43C)C2C1C (stereo not given),17.2%
15,NC(CSc1nc2ccccn2c1[N+](=O)[O-])C(=O)O (stereo not given),-1.31%
16,NCC(=O)Nc1ccccc1,5.81%
17,NCC1OC(n2cnc3c(N)ncnc32)CC1O (stereo not given),-23.5% (active)
18,CN(C)Cc1cc(Cl)c(O)c(CN(C)C)c1,1.1%
19,O=S(=O)(O)c1cc(N=[N+]([O-])c2cc(S(=O)(=O)O)c3ccccc3c2)cc2ccccc12,20.3% (active)
20,CC(=O)C1(N=Nc2ccc(S(N)(=O)=O)cc2)CCOC1=O (stereo not given),-10.6%
21,O=C(O)C1C2CCC(O2)C1C(=O)Nc1cccc2cccnc12 (stereo not given),-5.21%
22,O=C1OC2(c3ccc(O)cc3Oc3cc(O)ccc32)c2c1c(-c1ccccc1)c(-c1ccccc1)c(-c1ccccc1)c2-c1ccccc1,-2.77%
23,COc1ccc(Br)c2c1CC(C(=O)O)CC2 (stereo not given),-1.02%
24,Fc1cccc(F)c1C(Nc1nncs1)Nc1nncs1,-2.76%
25,CN1C2CCC1CC(OC(c1ccccc1)c1ccccc1)C2 (stereo not given),44.2% (active)
26,O=C(O)c1c[nH]c2cc(OCc3ccccc3)ccc2c1=O,6.26%
27,CC(SCc1ccccc1)C(=O)O (stereo not given),3.31%

row,SMILES,hERG blockade
1,O=C(O)CC(CC(=O)O)C(=O)O,15.6%
2,COc1cc2c(cc1OC)C(CCN)=NCC2,26.9% (active)
3,CC1CCC2C(C)C3C(CC4C5CC=C6CC(O)CCC6(C)C5CC(O)C43C)N2C1 (stereo not given),-3.2%
4,Cc1cc2ccccc2c[n+]1CC(O)C[n+]1cc2ccccc2cc1C,26.1% (active)
5,ON(CCc1ccncc1)Cc1ccccc1,-10.6%
6,OCCSCc1cc(Cl)cc(Cl)c1O,6.93%
7,N=C(c1ccc2ccccc2c1)c1ccccc1Cc1ccccc1,9.45%
8,CCOC(=O)C(O)Cc1cnc2ccccc2n1 (stereo not given),19.4%
9,Cc1cc2c(cc1C)NC1=C(N2)OC(c2c[nH]c3ccc(COc4ccccc4)cc23)C1=O (stereo not given),-6.35%
10,CN(C)CCCn1cnc2cc(Cl)c(Cl)cc21,5.34%
11,c1ccc(B2OCC(C3OB(c4ccccc4)OC4COB(c5ccccc5)OC43)O2)cc1 (stereo not given),2.69%
12,CC(=O)Nc1ccccc1C=C1c2ccccc2-c2ccccc21,-13.9%
13,N=c1nc(N)nc(N)n1-c1ccc(S(N)(=O)=O)cc1,-2.11%
14,CC(CCc1nc2ccccc2s1)(c1ccc(O)cc1)c1ccc(O)cc1,24% (active)
15,N=c1ccn2c(n1)OC1C(OP(=O)(O)O)C(CO)OC12 (stereo not given),-24.7% (active)
16,C(=NNc1nnc2c(n1)[nH]c1ccccc12)c1cccnc1,9.9%
17,O=C1c2ccccc2C(=O)c2c(Nc3cc4c5c(ccc6c7ccc8c9c(cc(Nc%10cccc%11c%10C(=O)c%10ccccc%10C%11=O)c(c3c56)c97)-c3ccccc3C8=O)C(=O)c3ccccc3-4)cccc21,34.1% (active)
18,N#CC(N=Nc1ccccc1C(=O)O)C(N)=O (stereo not given),-0.342%
19,O=[N+]([O-])c1ccc2c(N=Nc3ccc4ccccc4c3O)c(O)cc(S(=O)(=O)O)c2c1,23.1% (active)
20,COC1C=COC2(C)Oc3c(C)c(O)c4c(O)c(cc(O)c4c3C2=O)NC(=O)C(C)=CC=CC(C)C(O)C(C)C(O)C(C)C(OC(C)=O)C1C (stereo not given),8.1%
21,CC1=CC(C)(C)Nc2ccc(CSc3ccccc3)cc21,0.516%
22,CCN(CC)CCN1C(=O)c2cccc3cc(N)cc(c23)C1=O,-2.82%
23,O=C(CSc1ncnc2nc[nH]c12)c1ccccc1,-4.94%
24,O=C(O)C1C2C=CC(O2)C1C(=O)Nc1ncccn1 (stereo not given),-6.76%
25,Oc1c(C(O)(c2ccccc2)c2ccc3ccccc3c2O)ccc2ccccc12,50.7% (active)
26,Cc1cc(OCC(=O)O)c(Cl)cc1Cl,3.22%
27,NC(CNO)C(=O)O (stereo not given),-10.6%

row,SMILES,hERG blockade
1,NC(CCc1ccccc1)(C(=O)O)c1ccccc1 (stereo not given),-9.5%
2,CC(C)(CN)CN,-12.2%
3,O=C(O)C(CCc1ccccc1)N1C(=O)c2ccccc2C1=O (stereo not given),0.137%
4,CC(C)(COC1CC2CCC1(C)C2(C)C)[N+](=O)[O-] (stereo not given),-4.38%
5,O=C(O)CSc1ccc([N+](=O)[O-])cc1[N+](=O)[O-],2.18%
6,COc1ccc2ccccc2c1C=CC(=O)c1ccccc1,-1.69%
7,CCCn1cnc2c(SCc3ccc(Cl)cc3)nc(N)nc21,-2.91%
8,O=C(O)c1ccc(CNCc2ccccc2)cc1,-8.86%
9,Nc1nc(Cc2ccccc2)nc(Cc2ccccc2)c1-c1ccccc1,29% (active)
10,c1ccc(-c2ccc(-c3ccc(C4=NCCN4)cc3)o2)cc1,134% (active)
11,CC(C)c1ccccc1S(=O)c1ccccc1C(C)(C)O (stereo not given),-9.35%
12,c1ccc2c(CN3CCN(Cc4c[nH]c5ccccc45)CC3)c[nH]c2c1,-0.497%
13,O=C(O)CCSCc1ccccc1,-0.0927%
14,Cc1cc2cc3c(=O)[nH]c(=O)[nH]c3nc2cc1C,-26% (active)
15,O=C1c2cc([N+](=O)[O-])ccc2-c2ccc3c4ccc5c6c(ccc(c7ccc1c2c73)c64)C(=O)c1cc([N+](=O)[O-])ccc1-5,12.2%
16,NCCSS(=O)(=O)CCN,3.89%
17,COc1cc(CN2CCCCC2)cc2cc(C(=O)O)c(=O)oc12,4.84%
18,N=C(N)SC(c1ccccc1)c1ccccc1,22.5% (active)
19,C=C(C)CN(CC#N)CC(=C)C,-3.17%
20,O=C(Nc1cccc2ccccc12)c1ccccc1,-30.7% (active)
21,O=[N+]([O-])c1ccc(CS(=O)Cc2ccccc2)cc1 (stereo not given),8.1%
22,CC(CS(=O)(=O)Cc1ccccc1)C(N)=O (stereo not given),3.43%
23,O=C(O)c1c(-c2nccc3ccccc23)[nH]c(-c2ccccc2)c1S(=O)(=O)O,-1.08%
24,CN1CCN(CCCN)CC1,-1.63%
